Screening data: PubChem, several laboratories
This is a sample that favours compounds with a hit; in the whole collection about 1.9% have one here.
IEC-6 tox = IEC-6 cytotoxicity, counter-screen for KLF5 inhibitors | luminescence viability | inhibition, % at 5 µM | 0.78% of 290,000 active | AID 1825; in the data active = inhibition above about 22%;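 also: 0% = plate median of test compound wells and 100% = cytotoxic reference compound wells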
KLF5 inh = kruppel-like factor 5 inhibition | DLD-1 KLF5 promoter-luciferase reporter, luminescence | inhibition, % at 5 µM | 0.23% of 290,000 active;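 active = inhibition above a per-plate limit of that plate's mean compound inhibition plus 3 SD, cut at about 60% in these data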;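 also: 0% = DMSO wells and 100% = LY294002 at 200 µM; higher means less KLF5 promoter-driven luciferase light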
Ba/F3 V617F tox = reduce viability of Ba/F3 cells dependent on JAK2V617F. Ba/F3 EpoR-JAK2V617F viability, ATP luminescence. inhibition, % at 5.6 µM. AID 1446. 1.1% of 220,000 active;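 active = inhibition above the campaign mean plus 3 SD over all tested compounds, cut at about 24% in these data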;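 also: cytokine-independent growth of Ba/F3 cells driven by EpoR plus mutant JAK2; 0% = DMSO-treated cells and 100% = JAK inhibitor I control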
APP transl inh = APP translation inhibition. inhibition, % at 2 µM. SH-SY5Y APP 5'UTR-luciferase reporter, luminescence. 0.82% of 190,000 active;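 active = inhibition above a set limit, derived from the sample mean plus 3 SD, cut at about 45% in these data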
BaF3 tox = parental Ba/F3 viability inhibition as JAK2V617F counter-screen; CellTiter-Glo ATP luminescence; inhibition, % at 5.6 µM; 1.1% of 220,000 active; AID 1486;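 active = inhibition above a per-campaign cutoff, the mean inhibition of all tested compounds plus 3 SD, cut at about 27% in these data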;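 also: 0% = DMSO wells and 100% = JAK Inhibitor I control wells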
Numbers without * were called inactive; / = no result given.

SMILES	IEC-6 tox	KLF5 inh	Ba/F3 V617F tox	APP transl inh	BaF3 tox
Cc1ccccc1COc1ccc(-c2nnn(CC(=O)O)n2)cc1	1	-28	/	/	/
Cc1ccccc1Cn1ccc(=NCc2ccccc2)cc1	15	-30	100*	2	79*
CC(=O)n1c(Cl)c(NC(=O)CCl)c2ccccc21	0	-23	3	75*	4
O=S1(=O)Nc2c(ccc3cccnc23)-c2ccccc21	67*	55	3	60*	13
COCCOC(=O)c1[nH]c2c(c1C)C(=O)CC(c1ccc(F)cc1)C2 (stereo unspecified)	19	9	2	-16	10
COc1cccc(N2CCN(c3ncnc4c3[nH]c3ccc(F)cc34)CC2C)c1 (stereo unspecified)	36*	57	63*	27	53*
CC1CCCCC1N(C)C1CCN(C(=O)CNC(=O)/C=C/c2cccc(Cl)c2)CC1 (stereo unspecified)	5	-70	/	/	/
CCC(Oc1ccccc1)C(=O)Nc1ccccn1 (stereo unspecified)	-2	2	-2	-35	89*
COc1cc(-c2onc3ccc(Br)cc23)cc(OC)c1OC	2	-13	69*	73*	79*
Cc1occc1C(=O)N/N=C/c1c(O)ccc2ccccc12	18	57	/	/	/
CC(C)(C)c1ccc(CN2C3=NCCCN3c3ccccc32)cc1	6	-17	46*	-17	46*
CCOc1ccccc1CN1CCN(C/C=C/c2ccc(OC)cc2)CC1CCO (stereo unspecified)	11	10	4	15	43*
O=C(COC(=O)CCc1c[nH]c2ccccc12)NC(c1ccccc1)c1ccccc1	-5	-25	0	13	76*
COc1cc(/C=C2\SC(=Nc3ccc(N4CCOCC4)cc3)N(C)C2=O)ccc1OC(C)C(=O)O (stereo unspecified)	-2	1	0	-18	6
O=C(NCCCl)Nc1cccnc1Cl	3	-4	-2	16	6
CCCCCCCOC(=O)C[N+](C)(C)CCOC1CC2CCC1(C)C2(C)C (stereo unspecified)	4	3	101*	10	85*
COc1cccc(/C=N/Nc2cc(-n3nc(C)cc3-c3ccccc3)ncn2)c1O	-6	-38	2	71*	7
COc1ccc(C2=NCC(CSc3nnc(-c4ccc5c(c4)OCO5)o3)S2)cc1 (stereo unspecified)	-1	-16	-1	-1	51*
Cc1ccc(S(=O)(=O)Nc2ccc3nc(N)sc3c2)cc1	6	5	0	0	6
COC(=O)c1cc(Br)ccc1NC(=O)Nc1ccccc1	-2	4	-1	12	6
Cc1cc(NC(=O)Nc2cccc([N+](=O)[O-])c2)no1	4	-45	0	-8	90*
COc1ccc(N=N/C(=C\O)C(=O)c2cccs2)cc1	2	16	-2	2	2
CCOc1cc(/C=C(\C#N)C(=O)Nc2ccc(S(N)(=O)=O)cc2)ccc1OCCN1CCOCC1	3	-5	/	/	/
Oc1cccc(/C=N/NC(=S)NCCN2CCOCC2)c1O	-3	-26	0	3	0
CCOc1ccc(-n2c(-c3ccc(Cl)cc3)c[n+]3c2SCC3)cc1	2	19	70*	-6	74*
SMILES	IEC-6 tox	KLF5 inh	Ba/F3 V617F tox	APP transl inh	BaF3 tox
Cc1cc(=O)oc2cc(OCC(=O)Nc3ccccc3C(=O)O)ccc12	-2	-30	/	/	/
Cc1cc(=O)[nH]c(N/N=C/c2ccccn2)n1	2	-33	10	65*	2
Cc1ccnc(NC(c2cccnc2)c2ccc3cccnc3c2O)c1 (stereo unspecified)	-2	6	2	7	4
O=C(COC(=O)CNS(=O)(=O)/C=C/c1ccccc1)Nc1cccc2ccccc12	-1	-11	-1	-30	3
Oc1ccc(Nc2nc(-c3ccc4ccccc4c3)cs2)cc1	4	-190	99*	2	57*
O=C(CN1CCN(c2ccc(F)cc2)CC1)Nc1ccccc1[N+](=O)[O-]	0	16	0	4	1
Cn1c(CSCc2ccc(F)cc2)nnc1SCC(=O)Nc1cccc(C(=O)O)c1	-2	-2	-1	/	1
COc1ccc(C2=NCN(c3ccc(C)cc3)C(=S)N2)cc1	6	-121	-1	-54	5
NC(=S)N/N=C/c1cn(-c2ccccc2)nc1-c1cccnc1	3	27	10	/	7
CCOc1ccccc1-n1c(COc2ccccc2)nnc1SCC(N)=O	-4	-17	-2	52*	0
O=C(N/N=C/c1ccccc1O)c1cccc(C(F)(F)F)c1	1	-11	0	54*	5
